Screening data deposited in PubChem by National Center for Advancing Translational Sciences (NCATS).
Chronic BCR inh – qHTS Assay to Find Inhibitors of Chronic Active B-Cell Receptor Signaling | hit rate 0.05% among 340,000 | ABC-DLBCL IkBa-CBG/CBR reporter, luminescence ratio, 4 h | Potency, µM (doses to about 46.1 µM), actives largely listed as inhibitors; active = well fitted inhibition curve with a large enough effect in the signal ratio, with a control signal flat, not every such curve was filed as active; inconclusive = small, poorly fitted or top-dose-only effect, or effect the other way, or a change in a side signal; the % refers to the signal ratio
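TMD8 ABC-DLBCL cells carrying doxycycline-inducible green luciferase fused to IkappaBalpha plus unfused red luciferase were exposed to compounds (up to 46 uM) for 4 hrs at 37C. Activity came from the overlap-corrected green/red luminescence ratio.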
RORgamma inh – qHTS for inhibitors of ROR gamma transcriptional activity; Drosophila S2 Gal4-RORgamma UAS-luciferase reporter, 20 h; Potency, µM (titrated, usually from 53.6 µM), actives largely listed as inhibitors; Nuclear receptor ROR-gamma (Mus musculus), P51450; hit rate 5.4% among 310,000; note: nearly all actives have a fitted effect of over 60% in size
Target sequence (P51450 whole entry, looked up, the tested form may be a part): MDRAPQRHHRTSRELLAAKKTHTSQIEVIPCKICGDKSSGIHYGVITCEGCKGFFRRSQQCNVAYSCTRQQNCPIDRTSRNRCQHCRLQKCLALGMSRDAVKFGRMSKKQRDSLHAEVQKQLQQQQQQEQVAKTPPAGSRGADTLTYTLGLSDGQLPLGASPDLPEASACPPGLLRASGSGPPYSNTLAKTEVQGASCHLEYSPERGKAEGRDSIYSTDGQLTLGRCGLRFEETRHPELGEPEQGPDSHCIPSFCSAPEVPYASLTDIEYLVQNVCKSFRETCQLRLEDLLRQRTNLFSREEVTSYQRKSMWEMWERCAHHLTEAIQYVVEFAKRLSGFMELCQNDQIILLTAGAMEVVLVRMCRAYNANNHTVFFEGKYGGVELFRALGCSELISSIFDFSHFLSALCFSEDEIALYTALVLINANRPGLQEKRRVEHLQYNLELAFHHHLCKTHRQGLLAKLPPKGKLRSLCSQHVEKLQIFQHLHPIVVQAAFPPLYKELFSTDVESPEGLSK
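Compounds are pin-transferred onto Drosophila Schneider cells expressing a copper-inducible Gal4–ROR gamma transactivation domain fusion. After 1 hr, copper sulfate is added to 700 uM final; luciferase is read 20 hr later.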
Gal4-VP16 FLuc – VP16 counterscreen qHTS for inhibitors of ROR gamma transcriptional activity. Drosophila S2 Gal4-VP16 UAS-luciferase, luminescence, 20 h. Potency, µM (series often up to 53.6 µM), actives largely listed as inhibitors. hit rate 3.5% among 310,000. AID 2546, 2010;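 note: Gal4-VP16 expression switched on by copper sulfate through the metallothionein promoter; nearly all actives have a fitted effect of over 50% in size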
SW480 rerep – A quantitative high throughput screen for small molecules that induce DNA re-replication in SW480 colon adenocarcinoma cells. Potency, µM (titrated, usually from 46.1 µM), actives largely listed as activators. SW480 DNA re-replication, Hoechst DNA content imaging, 48 h. hit rate 1.8% among 340,000; note: nearly all actives have a fitted effect of over 55% in size
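SW480 cells exposed to compounds for 48 hr at 37 C, 5% CO2, then Hoechst-stained 40 min. Nuclear DNA content imaged by fluorescence scanning (405 nm excitation, 500-530 nm emission); re-replication scored as increased high-intensity nuclei.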
MCF10A rereplic – A quantitative high throughput screen for small molecules that induce DNA re-replication in MCF 10a normal breast cells | MCF 10A DNA re-replication, Hoechst nuclear intensity, 48 h | Potency, µM (doses to about 46.1 µM), actives largely listed as activators | hit rate 2.9% among 350,000 | AID 624296, 2012; note: nearly all actives have a fitted effect of over 50% in size
Giardia killer – Small Molecules that selectively kill Giardia lamblia: qHTS. AID 540267, 2011. hit rate 0.15% among 340,000. Giardia lamblia trophozoite viability. activity change, % at 7.66 µM, hits read low; in the data active = activity change below about -80%; inconclusive = between about -30% and that limit;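 note: parasites exposed to compound for two days anaerobically before the ATP read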
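Killing of trophozoites was scored by loss of ATP luminescence after a 48 hrs anaerobic exposure to compounds at 37 deg C, using 100 cells per well.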
Hits are given with their value; – = inactive; ? = inconclusive; · = no result shown; [ ] = another dose, or the depositor's remark. Rows were chosen to be rich in hits. Some 8.3% of all compounds tested hit in one or more screens of this group. Unless noted, calls come from the whole dose curve; as a rule, active = well fitted curve in the direction sought with a large enough effect; inconclusive = small, poorly fitted or top-dose-only effect, or another doubt; inactive = no such curve, though single readings can be large; an effect the other way counts as inactive or inconclusive.

SMILES	Chronic BCR inh	RORgamma inh	Gal4-VP16 FLuc	SW480 rerep	MCF10A rereplic	Giardia killer
O=S1(=O)C=CC(c2ccccc2)C1 (stereo not drawn)	–	–	–	–	–	–
COCCCNC(=O)Cn1cnc2sc(C)c(S(=O)(=O)N3CC(C)CC(C)C3)c2c1=O (stereo not drawn)	–	–	–	–	–	–
O=C1CNC(=S)N1C1CCCCCC1	–	11µM	–	–	–	–
Cc1ccc(Nc2c(-c3ccccn3)nc3cccc(C)n23)cc1	?	4.5µM	?	–	?	–
N=C1C(=O)OCC1c1ccccc1NC(=O)Nc1ccccc1 (stereo not drawn)	–	–	–	–	–	–
O=C(NC(=S)Nc1ccc2c(c1)OCCO2)c1ccco1	?	?	?	–	–	?
CCCCCCCCCCn1c2c(c(=N)c3c1CCC3)CCC2	?	8.91µM	3.16µM	?	?	–
Cc1ccc(NS(=O)(=O)c2c(C(=O)N3CCCCCC3)c(C)n(C)c2C)cc1C	–	–	–	–	–	–
O=C(Nc1cc(S(=O)(=O)N2CCOCC2)ccc1Cl)c1ccc(=O)[nH]c1	–	·	·	–	–	–
CCOc1ccc(C(=O)Nc2cccc(C(=O)O)c2)cc1Cl	?	6.31µM	?	–	–	?
COc1ccc(N2CCN(C(CNC(=O)COc3ccccc3)c3ccco3)CC2)cc1 (stereo not drawn)	–	·	·	–	–	–
N#C/C(=N\Nc1ccc(Cl)cc1)C(=O)c1ccccc1	?	?	?	–	23.1µM	–
Cc1[nH]n(-c2ccccc2)c(=O)c1/C=N/N(c1ccccc1)c1ccccc1	–	5.62µM	?	?	?	–
CNc1nc(-c2ccc3c(c2)CCN3C(=O)c2cccc(F)c2)cs1	–	–	–	15µM	–	–
O=[N+]([O-])c1cc(CN2CCN(c3ccccc3)CC2)c(O)c2ncccc12	?	0.11µM	–	?	–	–
CC(C)(C)OC(=O)NCCCC[C@H](NC(=O)c1nc[nH]c1C(=O)NCC(=O)OCc1ccccc1)C(=O)OC(C)(C)C	–	28.2µM	?	–	–	–
CCN(Cc1ccncc1)Cc1c(O)ccc2cc(Br)ccc12	?	?	?	–	–	–
O=C(NCc1ccc(F)cc1)C(=O)NCC(c1cccs1)S(=O)(=O)c1cccs1 (stereo not drawn)	–	·	·	·	·	·
O=C1c2ccccc2C(=O)N1CC1c2ccccc2CCN1C(=O)CN1CCOCC1 (stereo not drawn)	–	–	–	–	–	–
CCOC(=O)c1c2ccc(OCC(=O)N/N=C/c3ccc(C)cc3)cc2n2ccccc12	?	–	–	?	2.6µM	–
CCN1CCN(c2ccc(S(=O)(=O)N3CCCCC3)cc2NC(=O)c2ccc([N+](=O)[O-])s2)CC1	–	·	·	13µM	?	?
Cn1c(N2CCOCC2)c(/C=N/OC(=O)c2ccc(F)cc2)c2ccccc21	–	0.631µM	2.24µM	?	–	–
C/C(=C\C(=O)OCCCCCCCCC(=O)O)C[C@@H]1OC[C@H](C[C@@H]2O[C@H]2[C@@H](C)[C@H](C)O)[C@@H](O)[C@H]1O	·	–	–	–	–	–
CCCn1c(=N)c(S(=O)(=O)c2ccc(F)cc2)cc2c(=O)n3cccc(C)c3nc21	–	–	–	?	5.2µM	–
O=C(C1=C(c2ccccc2)C(=O)c2ccccc2C1=O)c1ccccc1	?	11µM	11µM	7.3µM	5.2µM	?
SMILES	Chronic BCR inh	RORgamma inh	Gal4-VP16 FLuc	SW480 rerep	MCF10A rereplic	Giardia killer
O=c1cc(-c2ccccc2)nc(/C=C/c2ccccc2)[nH]1	–	–	–	?	18.4µM	–
CN(Cc1ccccc1F)c1nc(-c2cccs2)nc2ccccc12	?	–	–	?	13µM	–
CCc1ccc(NC(=O)c2ccc(F)c(S(=O)(=O)N3CCc4ccccc4C3)c2)cc1	–	·	·	·	·	·
CCOC(=O)c1sc(NC(=O)CSc2nc(C)cc(C)c2C#N)c(C#N)c1C	–	–	–	–	2µM	–
Cc1cc(-c2nnc(SCC(=O)Nc3ccccc3C)n2N)n[nH]1	–	–	–	–	–	–
Cc1nnc(SCC(=O)NC2CCS(=O)(=O)C2)n1Cc1ccccc1 (stereo not drawn)	–	–	–	–	–	–
CSc1nccc(Oc2cccc(C#N)c2)n1	–	–	–	–	–	–
